Results on five molecules are retold here after the supplement of paper PMC6897291.

This assay has as its system RIVA. The experiment in a line: growth inhibition by drug plus 177Lu-lilotomab satetraxetan (1 - RLU/untreated control) (fraction); higher = stronger inhibition. To be noted: 177Lu-lilotomab satetraxetan 0.5 ug/ml. The protocol:
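RIVA (RI-1) ABC-DLBCL cells were pretreated or not for 18 h with 0.5 ug/ml 177Lu-lilotomab satetraxetan (600 MBq/mg), washed and seeded (3000 cells/well) on 384-well plates pre-printed with the Selleck Cambridge Cancer Compound library. Viability was read by RealTime-Glo luminescence on days 3-6 after seeding. Effect = 1 - RLU/mean RLU of the 48 untreated no-drug control wells per plate; Bliss score = (M-E)/(1-Fa).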

Several values for one entry are separate records, joined by “and”; a condition that tells them apart may be missing. Equal entries are not always repeated. Structures can show the parent of a compound that is named as a salt.

For the molecule `C/C(=C\C(=O)Nc1ccccc1C(=O)O)c1ccc2ccccc2c1`, the “growth inhibition by drug plus 177Lu-lilotomab satetraxetan” value (from here on “growth inhibition”) is 0.404 and 0.42 (10 nM, time (day): 3); 0.545 and 0.538 (10 nM, time (day): 4); 0.571 and 0.547 (10 nM, time (day): 5); 0.581 and 0.558 (10 nM, time (day): 6); 0.399 and 0.427 (100 nM, time (day): 3); 0.502 and 0.474 (100 nM, time (day): 4). For the same molecule, the “growth inhibition” value is 0.502 and 0.482 (100 nM, time (day): 5); 0.484 and 0.467 (100 nM, time (day): 6).
Consider `CNNCc1ccc(C(=O)NC(C)C)cc1` [Procarbazine hydrochloride (Matulane)], for which the “growth inhibition” value was 0.542 (10 nM, time (day): 3); 0.584 (10 nM, time (day): 4); 0.596 (10 nM, time (day): 5); 0.607 (10 nM, time (day): 6); 0.494 (100 nM, time (day): 3); 0.553 (100 nM, time (day): 4). Further, the “growth inhibition” value runs as follows: (100 nM, time (day): 5) 0.563; (100 nM, time (day): 6) 0.554.
With `CN(C)CCCN=c1c2ccccc2n(C)c2[nH]c(=O)n(C)c(=O)c12`, the “growth inhibition” value was determined as 0.529 (10 nM, time (day): 3); 0.576 (10 nM, time (day): 4); 0.589 (10 nM, time (day): 5); 0.604 (10 nM, time (day): 6); 0.563 (100 nM, time (day): 3); 0.592 (100 nM, time (day): 4). The “growth inhibition” value (100 nM, time (day): 5) turned out to be 0.601 and the “growth inhibition” value (100 nM, time (day): 6) was found to be 0.604.
As to `CC[C@@]1(O)C(=O)OCc2c1cc1n(c2=O)Cc2cc3c(CN(C)C)c(O)ccc3nc2-1` [Topotecan HCl], the “growth inhibition” value (10 nM, time (day): 3) was 0.802; the “growth inhibition” value (10 nM, time (day): 4) came to 0.878; the “growth inhibition” value (10 nM, time (day): 5) is 0.913; the “growth inhibition” value (10 nM, time (day): 6) was 0.944; the “growth inhibition” value (100 nM, time (day): 3) turned out to be 0.814; the “growth inhibition” value (100 nM, time (day): 4) turned out to be 0.883. Also, the “growth inhibition” value runs as follows: (100 nM, time (day): 5) 0.91; (100 nM, time (day): 6) 0.931.
As to `CO[C@H]1C[C@@H]2CC[C@@H](C)[C@@](O)(O2)C(=O)C(=O)N2CCCC[C@H]2C(=O)O[C@H]([C@H](C)C[C@@H]2CC[C@@H](O)[C@H](OC)C2)CC(=O)[C@H](C)/C=C(\C)[C@@H](O)[C@@H](OC)C(=O)[C@H](C)C[C@H](C)/C=C/C=C/C=C/1C` [Rapamycin (Sirolimus)], the “growth inhibition” value reads like this: (10 nM, time (day): 3) 0.839; (10 nM, time (day): 4) 0.875; (10 nM, time (day): 5) 0.88; (10 nM, time (day): 6) 0.873; (100 nM, time (day): 3) 0.829; (100 nM, time (day): 4) 0.867. Also, the “growth inhibition” value (100 nM, time (day): 5) is 0.88 and the “growth inhibition” value (100 nM, time (day): 6) was 0.878.
